# Laboratory results: publication PMC7862700, “An all-to-all approach to the identification of sequence-specific readers for epigenetic DNA modifications on cytosine”
# What was measured:
# Test in all cases: DAPPL (digital affinity profiling via proximity ligation, sequencing); 10 mM Tris-HCl pH 7.5, 50 mM NaCl, 1 mM DTT, 4% glycerol, room temperature, 30 min; GST-TFs on glutathione beads, 16-mer random dsDNA library, 0.1% formaldehyde crosslink after washing; high values mean tight binding
# FEV = molecular target: T1, FEV (Homo sapiens, UniProt Q99581 1-238); details: protein: recombinant; tags: N-terminal GST; dsDNA, one strand shown
# T1 sequence: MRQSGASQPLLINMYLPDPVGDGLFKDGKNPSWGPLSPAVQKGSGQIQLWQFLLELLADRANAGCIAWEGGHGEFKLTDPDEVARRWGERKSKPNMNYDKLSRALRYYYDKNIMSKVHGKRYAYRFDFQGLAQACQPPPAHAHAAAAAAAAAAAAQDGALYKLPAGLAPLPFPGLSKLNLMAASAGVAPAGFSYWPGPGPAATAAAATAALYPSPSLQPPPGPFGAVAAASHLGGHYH
# Procedure, shortened: (§1)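 Binding signal is given per hexamer as its read frequency for a factor divided by its frequency in the tag-only sample. GST-fused human transcription factors were expressed in yeast, captured on glutathione beads, barcoded with DNA and pooled with that sample, then incubated with 200 nmole of a 16-mer random double-stranded DNA library in Tris/NaCl/DTT/glycerol buffer for 30 min at room temperature. The pools were then washed, crosslinked, proximity-ligated, amplified by PCR and sequenced on an Illumina NextSeq500.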
# ETV5 = ETV5 (Homo sapiens, UniProt P41161 1-510); details: protein: recombinant; tags: N-terminal GST; dsDNA, one strand shown
# Procedure, shortened: as §1
# HSF1 = HSF1 (Homo sapiens, UniProt Q00613 1-529); details: protein: recombinant; tags: N-terminal GST; chain copies: 3; dsDNA, one strand shown
# Procedure, shortened: as §1
# SPIC = molecular target: T2, SPIC (Homo sapiens, UniProt Q8N5J4 1-248); details: protein: recombinant; tags: N-terminal GST; dsDNA, one strand shown
# T2 sequence: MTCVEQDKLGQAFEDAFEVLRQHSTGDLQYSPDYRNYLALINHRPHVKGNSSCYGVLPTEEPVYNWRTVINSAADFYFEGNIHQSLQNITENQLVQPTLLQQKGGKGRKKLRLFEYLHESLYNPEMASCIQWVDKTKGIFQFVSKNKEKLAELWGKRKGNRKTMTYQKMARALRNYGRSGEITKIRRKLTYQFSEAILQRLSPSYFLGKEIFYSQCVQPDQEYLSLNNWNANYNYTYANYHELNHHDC
# Procedure, shortened: as §1
# ELF4 = ELF4 (Homo sapiens, UniProt Q99607 1-663); details: protein: recombinant; tags: N-terminal GST; dsDNA, one strand shown
# Procedure, shortened: as §1
# ELK4 = molecular target: T3, ELK4 (Homo sapiens, UniProt P28324-2 1-405); details: protein: recombinant; tags: N-terminal GST; dsDNA, one strand shown
# T3 sequence: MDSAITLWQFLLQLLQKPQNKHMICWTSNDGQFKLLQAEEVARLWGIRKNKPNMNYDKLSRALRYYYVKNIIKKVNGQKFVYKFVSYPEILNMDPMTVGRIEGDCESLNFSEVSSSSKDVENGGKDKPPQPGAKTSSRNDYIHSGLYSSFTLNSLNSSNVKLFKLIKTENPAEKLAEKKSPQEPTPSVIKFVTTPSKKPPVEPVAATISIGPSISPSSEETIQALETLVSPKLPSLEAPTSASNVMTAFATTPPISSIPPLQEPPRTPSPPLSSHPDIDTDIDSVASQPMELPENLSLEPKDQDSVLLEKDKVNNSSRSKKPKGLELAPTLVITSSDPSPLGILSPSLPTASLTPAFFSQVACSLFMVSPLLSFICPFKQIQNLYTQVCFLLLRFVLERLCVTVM
# Procedure, shortened: as §1
# ETV2 = molecular target: T4, ETV2 (Homo sapiens, UniProt O00321 1-342); details: protein: recombinant; tags: N-terminal GST; dsDNA, one strand shown
# T4 sequence: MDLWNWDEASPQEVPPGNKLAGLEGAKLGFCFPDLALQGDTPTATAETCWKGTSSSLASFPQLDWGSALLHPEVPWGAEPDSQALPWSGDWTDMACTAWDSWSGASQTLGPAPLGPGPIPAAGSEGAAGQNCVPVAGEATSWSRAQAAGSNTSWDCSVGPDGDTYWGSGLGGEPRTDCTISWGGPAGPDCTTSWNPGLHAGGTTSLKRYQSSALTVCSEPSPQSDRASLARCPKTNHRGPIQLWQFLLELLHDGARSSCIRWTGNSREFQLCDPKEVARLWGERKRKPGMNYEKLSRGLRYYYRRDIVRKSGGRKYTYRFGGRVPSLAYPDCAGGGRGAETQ
# Procedure, shortened: as §1
# ELF3 = molecular target: T5, ELF3 (Homo sapiens, UniProt P78545 1-371); details: protein: recombinant; tags: N-terminal GST; dsDNA, one strand shown
# T5 sequence: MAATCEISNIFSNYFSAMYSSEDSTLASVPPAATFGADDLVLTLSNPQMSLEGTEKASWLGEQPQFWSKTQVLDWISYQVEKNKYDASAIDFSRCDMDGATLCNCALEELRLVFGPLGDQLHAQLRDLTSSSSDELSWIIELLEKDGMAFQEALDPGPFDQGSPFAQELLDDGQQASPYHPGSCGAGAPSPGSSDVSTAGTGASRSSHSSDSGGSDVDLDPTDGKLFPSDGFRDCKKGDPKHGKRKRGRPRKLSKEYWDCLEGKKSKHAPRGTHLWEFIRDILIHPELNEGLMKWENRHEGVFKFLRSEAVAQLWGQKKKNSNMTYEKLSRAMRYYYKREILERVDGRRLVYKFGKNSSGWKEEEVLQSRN
# Procedure, shortened: as §1
# CRX = CRX (Homo sapiens, UniProt O43186 1-299); details: protein: recombinant; tags: N-terminal GST; dsDNA, one strand shown
# Procedure, shortened: as §1
# ETV1 = ETV1 (Homo sapiens, UniProt P50549 1-477); details: protein: recombinant; tags: N-terminal GST; dsDNA, one strand shown
# Procedure, shortened: as §1
# ERF = molecular target: T6, ERF (Homo sapiens, UniProt P50548 1-548); details: protein: recombinant; tags: N-terminal GST; dsDNA, one strand shown
# T6 sequence: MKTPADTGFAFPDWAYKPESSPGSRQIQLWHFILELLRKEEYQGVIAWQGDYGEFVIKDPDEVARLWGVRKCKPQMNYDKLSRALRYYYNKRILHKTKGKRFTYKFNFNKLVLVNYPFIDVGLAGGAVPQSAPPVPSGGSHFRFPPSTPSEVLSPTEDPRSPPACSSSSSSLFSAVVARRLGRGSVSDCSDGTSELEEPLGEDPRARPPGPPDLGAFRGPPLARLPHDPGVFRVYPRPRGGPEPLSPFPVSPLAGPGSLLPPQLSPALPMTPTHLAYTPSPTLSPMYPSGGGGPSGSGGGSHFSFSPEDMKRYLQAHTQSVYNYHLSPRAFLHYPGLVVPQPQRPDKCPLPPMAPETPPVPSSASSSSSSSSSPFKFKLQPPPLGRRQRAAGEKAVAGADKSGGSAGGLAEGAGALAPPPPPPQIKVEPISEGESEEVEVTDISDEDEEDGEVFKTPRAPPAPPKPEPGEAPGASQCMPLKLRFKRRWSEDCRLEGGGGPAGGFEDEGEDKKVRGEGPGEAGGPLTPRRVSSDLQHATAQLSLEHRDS
# Procedure, shortened: as §1
# ETV3L = molecular target: T7, ETV3L (Homo sapiens, UniProt Q6ZN32 1-361); details: protein: recombinant; tags: N-terminal GST; dsDNA, one strand shown
# T7 sequence: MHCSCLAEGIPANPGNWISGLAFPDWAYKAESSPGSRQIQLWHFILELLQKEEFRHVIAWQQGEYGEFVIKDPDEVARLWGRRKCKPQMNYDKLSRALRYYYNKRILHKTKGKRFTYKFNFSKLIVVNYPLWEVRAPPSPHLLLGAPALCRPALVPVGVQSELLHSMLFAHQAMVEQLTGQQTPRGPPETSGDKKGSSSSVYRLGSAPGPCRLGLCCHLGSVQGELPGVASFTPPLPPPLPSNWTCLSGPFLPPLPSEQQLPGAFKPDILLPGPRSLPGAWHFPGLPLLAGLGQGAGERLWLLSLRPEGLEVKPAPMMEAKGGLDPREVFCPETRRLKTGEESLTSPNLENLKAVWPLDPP
# Procedure, shortened: as §1
# ETS2 = molecular target: T8, ETS2 (Homo sapiens, UniProt P15036 1-469); details: protein: recombinant; tags: N-terminal GST; dsDNA, one strand shown
# T8 sequence: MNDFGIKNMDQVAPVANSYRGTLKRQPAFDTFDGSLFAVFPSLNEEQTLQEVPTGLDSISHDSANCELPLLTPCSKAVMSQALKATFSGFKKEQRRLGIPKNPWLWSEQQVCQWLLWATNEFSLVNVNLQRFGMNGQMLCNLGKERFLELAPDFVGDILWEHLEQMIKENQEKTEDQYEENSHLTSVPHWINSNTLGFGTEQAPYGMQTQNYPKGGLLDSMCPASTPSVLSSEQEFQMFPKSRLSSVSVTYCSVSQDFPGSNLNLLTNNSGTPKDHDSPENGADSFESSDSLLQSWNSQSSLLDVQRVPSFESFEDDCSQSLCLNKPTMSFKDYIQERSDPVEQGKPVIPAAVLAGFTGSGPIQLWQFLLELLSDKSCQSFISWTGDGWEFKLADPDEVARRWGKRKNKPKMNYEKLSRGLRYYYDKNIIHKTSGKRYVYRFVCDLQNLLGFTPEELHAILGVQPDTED
# Procedure, shortened: as §1
# SPDEF = molecular target: T9, SPDEF (Homo sapiens, UniProt O95238 1-335); details: protein: recombinant; tags: N-terminal GST; dsDNA, one strand shown
# T9 sequence: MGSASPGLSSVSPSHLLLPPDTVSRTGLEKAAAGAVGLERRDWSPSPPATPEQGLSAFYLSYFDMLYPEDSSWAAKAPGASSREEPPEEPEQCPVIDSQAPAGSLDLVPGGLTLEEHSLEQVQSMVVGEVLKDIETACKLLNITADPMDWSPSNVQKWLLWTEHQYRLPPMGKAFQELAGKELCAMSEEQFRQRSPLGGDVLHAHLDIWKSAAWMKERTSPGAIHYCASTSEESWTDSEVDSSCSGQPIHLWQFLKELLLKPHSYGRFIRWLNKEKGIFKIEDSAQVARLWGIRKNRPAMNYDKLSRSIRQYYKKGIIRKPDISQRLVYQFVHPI
# Procedure, shortened: as §1
# ETV7 = molecular target: T10, ETV7 (Homo sapiens, UniProt Q9Y603 1-341); details: protein: recombinant; tags: N-terminal GST; dsDNA, one strand shown
# T10 sequence: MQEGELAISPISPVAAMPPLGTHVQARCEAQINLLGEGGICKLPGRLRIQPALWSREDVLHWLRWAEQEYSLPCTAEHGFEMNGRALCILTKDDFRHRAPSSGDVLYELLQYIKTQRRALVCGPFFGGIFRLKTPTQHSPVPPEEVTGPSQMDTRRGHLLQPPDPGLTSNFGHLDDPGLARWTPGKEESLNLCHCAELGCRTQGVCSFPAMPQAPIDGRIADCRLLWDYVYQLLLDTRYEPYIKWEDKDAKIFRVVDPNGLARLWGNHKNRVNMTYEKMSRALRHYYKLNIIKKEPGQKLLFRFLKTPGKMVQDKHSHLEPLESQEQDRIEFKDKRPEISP
# Procedure, shortened: as §1
# ELF5 = molecular target: T11, ELF5 (Homo sapiens, UniProt Q9UKW6-2 1-255); details: protein: recombinant; tags: N-terminal GST; dsDNA, one strand shown
# T11 sequence: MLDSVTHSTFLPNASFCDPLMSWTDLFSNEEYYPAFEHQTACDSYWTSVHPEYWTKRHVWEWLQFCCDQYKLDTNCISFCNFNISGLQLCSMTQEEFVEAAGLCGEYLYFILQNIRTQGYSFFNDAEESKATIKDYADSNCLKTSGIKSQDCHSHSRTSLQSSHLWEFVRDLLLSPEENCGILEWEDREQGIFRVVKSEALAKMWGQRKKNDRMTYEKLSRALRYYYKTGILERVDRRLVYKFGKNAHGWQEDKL
# Procedure, shortened: as §1
# ETV3 = molecular target: T12, ETV3 (Homo sapiens, UniProt P41162-2 1-143); details: protein: recombinant; tags: N-terminal GST; dsDNA, one strand shown
# T12 sequence: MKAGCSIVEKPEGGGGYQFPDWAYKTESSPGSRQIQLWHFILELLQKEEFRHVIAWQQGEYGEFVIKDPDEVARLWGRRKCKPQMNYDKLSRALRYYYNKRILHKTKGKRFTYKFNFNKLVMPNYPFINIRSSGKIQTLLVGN
# Procedure, shortened: as §1
# ETV6 = ETV6 (Homo sapiens, UniProt P41212 1-452); details: protein: recombinant; tags: N-terminal GST; dsDNA, one strand shown
# Procedure, shortened: as §1
# Sequence of HSF1 (Q00613 whole entry): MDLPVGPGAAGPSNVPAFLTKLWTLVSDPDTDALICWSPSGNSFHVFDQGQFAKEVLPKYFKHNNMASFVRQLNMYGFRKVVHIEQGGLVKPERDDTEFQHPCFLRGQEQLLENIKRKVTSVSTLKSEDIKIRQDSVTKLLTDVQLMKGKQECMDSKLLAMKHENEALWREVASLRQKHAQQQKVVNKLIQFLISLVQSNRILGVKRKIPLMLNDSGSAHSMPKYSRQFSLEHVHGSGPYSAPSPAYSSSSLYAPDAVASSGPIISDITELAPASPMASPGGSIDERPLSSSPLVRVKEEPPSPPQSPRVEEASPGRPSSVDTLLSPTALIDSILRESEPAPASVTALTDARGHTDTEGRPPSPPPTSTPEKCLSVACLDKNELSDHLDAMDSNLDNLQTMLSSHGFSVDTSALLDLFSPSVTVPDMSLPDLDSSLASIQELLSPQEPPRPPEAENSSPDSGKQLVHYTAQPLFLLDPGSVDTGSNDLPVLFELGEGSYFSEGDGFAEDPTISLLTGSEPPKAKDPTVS
# Sequence of ETV5 (P41161 whole entry): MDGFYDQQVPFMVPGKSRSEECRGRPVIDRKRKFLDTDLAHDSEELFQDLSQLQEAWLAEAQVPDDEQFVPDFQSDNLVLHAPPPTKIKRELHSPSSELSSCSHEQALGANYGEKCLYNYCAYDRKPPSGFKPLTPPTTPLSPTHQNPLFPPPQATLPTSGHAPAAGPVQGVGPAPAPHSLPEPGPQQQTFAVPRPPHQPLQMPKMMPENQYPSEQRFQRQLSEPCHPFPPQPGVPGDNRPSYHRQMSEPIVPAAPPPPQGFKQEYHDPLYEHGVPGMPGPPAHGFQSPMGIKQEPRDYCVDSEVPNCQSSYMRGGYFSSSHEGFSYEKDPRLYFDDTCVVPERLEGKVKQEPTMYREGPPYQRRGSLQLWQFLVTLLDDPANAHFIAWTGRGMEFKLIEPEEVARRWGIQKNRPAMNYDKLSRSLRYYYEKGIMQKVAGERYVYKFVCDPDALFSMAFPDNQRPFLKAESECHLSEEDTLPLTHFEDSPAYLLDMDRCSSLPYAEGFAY
# Sequence of CRX (O43186 whole entry): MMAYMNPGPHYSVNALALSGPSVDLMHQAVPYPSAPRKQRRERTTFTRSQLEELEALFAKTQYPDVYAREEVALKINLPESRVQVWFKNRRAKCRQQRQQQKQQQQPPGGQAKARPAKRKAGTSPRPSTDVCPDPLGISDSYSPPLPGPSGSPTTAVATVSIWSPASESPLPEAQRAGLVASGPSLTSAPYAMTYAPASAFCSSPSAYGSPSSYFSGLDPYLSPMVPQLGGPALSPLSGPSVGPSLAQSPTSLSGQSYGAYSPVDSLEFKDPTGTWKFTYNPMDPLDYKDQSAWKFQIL
# Sequence of ETV1 (P50549 whole entry): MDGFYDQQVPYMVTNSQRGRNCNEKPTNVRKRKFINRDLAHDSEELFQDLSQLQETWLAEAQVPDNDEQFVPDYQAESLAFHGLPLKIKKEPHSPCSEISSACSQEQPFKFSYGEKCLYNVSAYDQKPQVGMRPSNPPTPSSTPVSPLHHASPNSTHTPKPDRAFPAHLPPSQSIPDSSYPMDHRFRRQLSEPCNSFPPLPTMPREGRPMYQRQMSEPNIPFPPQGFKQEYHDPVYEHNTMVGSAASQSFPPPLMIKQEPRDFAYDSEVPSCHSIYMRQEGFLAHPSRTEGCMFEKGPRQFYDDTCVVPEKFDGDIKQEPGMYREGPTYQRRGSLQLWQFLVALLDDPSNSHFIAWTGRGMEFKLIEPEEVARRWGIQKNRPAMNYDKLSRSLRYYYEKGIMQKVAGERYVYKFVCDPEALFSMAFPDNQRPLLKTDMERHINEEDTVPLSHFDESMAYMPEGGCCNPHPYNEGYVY
# Sequence of ELF4 (Q99607 whole entry): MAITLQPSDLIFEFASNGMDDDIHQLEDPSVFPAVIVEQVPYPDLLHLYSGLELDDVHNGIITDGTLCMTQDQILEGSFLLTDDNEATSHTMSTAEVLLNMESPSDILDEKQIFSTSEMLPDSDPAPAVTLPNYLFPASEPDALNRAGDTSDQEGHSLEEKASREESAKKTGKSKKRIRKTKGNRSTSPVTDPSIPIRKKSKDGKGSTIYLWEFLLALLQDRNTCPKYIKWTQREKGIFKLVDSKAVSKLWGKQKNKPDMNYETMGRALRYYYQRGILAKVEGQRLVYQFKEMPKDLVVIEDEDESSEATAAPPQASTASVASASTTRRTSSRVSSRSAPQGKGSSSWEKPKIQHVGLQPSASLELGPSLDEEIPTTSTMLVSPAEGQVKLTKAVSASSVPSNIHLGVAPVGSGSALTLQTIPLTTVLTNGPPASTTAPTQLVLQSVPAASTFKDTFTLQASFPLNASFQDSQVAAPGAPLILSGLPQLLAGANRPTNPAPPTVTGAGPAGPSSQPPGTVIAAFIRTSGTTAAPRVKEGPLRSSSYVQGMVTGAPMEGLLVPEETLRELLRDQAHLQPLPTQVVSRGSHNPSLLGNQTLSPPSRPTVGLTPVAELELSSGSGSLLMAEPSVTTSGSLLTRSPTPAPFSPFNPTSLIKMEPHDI
# Sequence of ETV6 (P41212 whole entry): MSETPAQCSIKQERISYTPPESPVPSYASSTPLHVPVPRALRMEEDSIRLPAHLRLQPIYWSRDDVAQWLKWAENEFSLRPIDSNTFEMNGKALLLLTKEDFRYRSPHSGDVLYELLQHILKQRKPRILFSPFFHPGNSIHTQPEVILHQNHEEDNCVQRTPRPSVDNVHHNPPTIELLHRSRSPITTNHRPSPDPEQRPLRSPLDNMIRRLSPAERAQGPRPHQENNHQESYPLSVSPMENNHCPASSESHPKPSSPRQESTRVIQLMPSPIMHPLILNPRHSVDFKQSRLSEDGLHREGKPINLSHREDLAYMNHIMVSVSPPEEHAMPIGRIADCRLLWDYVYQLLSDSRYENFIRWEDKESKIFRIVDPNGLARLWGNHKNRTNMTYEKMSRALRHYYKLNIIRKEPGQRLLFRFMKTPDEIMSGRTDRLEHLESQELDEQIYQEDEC
sequence,measurement,setting,value
CCTCAG,binding signal,FEV,"1.21 fold enrichment (6-mer frequency, TF over GST control)"
same,binding signal,ETV5,"1.12 fold enrichment (6-mer frequency, TF over GST control)"
same,binding signal,HSF1,"1.07 fold enrichment (6-mer frequency, TF over GST control)"
same,binding signal,SPIC,"1.17 fold enrichment (6-mer frequency, TF over GST control)"
same,binding signal,ELF4,"1.3 fold enrichment (6-mer frequency, TF over GST control)"
same,binding signal,ELK4,"1.4 fold enrichment (6-mer frequency, TF over GST control)"
same,binding signal,ETV2,"1.37 fold enrichment (6-mer frequency, TF over GST control)"
same,binding signal,ELF3,"1.35 fold enrichment (6-mer frequency, TF over GST control)"
same,binding signal,CRX,"1.15 fold enrichment (6-mer frequency, TF over GST control)"
same,binding signal,ETV1,"1.13 fold enrichment (6-mer frequency, TF over GST control)"
same,binding signal,ERF,"1.35 fold enrichment (6-mer frequency, TF over GST control)"
same,binding signal,ETV3L,"1.27 fold enrichment (6-mer frequency, TF over GST control)"
same,binding signal,ETS2,"1.25 fold enrichment (6-mer frequency, TF over GST control)"
same,binding signal,SPDEF,"1.1 fold enrichment (6-mer frequency, TF over GST control)"
same,binding signal,ETV7,"1.1 fold enrichment (6-mer frequency, TF over GST control)"
same,binding signal,ELF5,"1.14 fold enrichment (6-mer frequency, TF over GST control)"
same,binding signal,ETV3,"1.17 fold enrichment (6-mer frequency, TF over GST control)"
same,binding signal,ETV6,"1.15 fold enrichment (6-mer frequency, TF over GST control)"
